Data from PubChem BioAssay (NCI).
About 83,000 compounds went through this panel and 20% of them were active in at least one assay; those are over-represented in the sample as a whole.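 Treatment: one concentration, 48 hours, 96-well format. Scoring: percent growth, with anything below 10 considered active.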 Values without a mark were called inactive. Activity calls are given as the source filed them.

Tests used:
Assay in all cases: NCI-60 one-dose screen, 48 h (100 = growth as untreated, 0 = no growth, -100 = all killed)
Conditions in all cases: 10 µM unless noted
[1] = tested on: DU-145 prostate
[2] = tested on: K-562 leukemia
[3] = tested on: MALME-3M melanoma
[4] = tested on: MDA-MB-231 breast
[5] = tested on: RXF 393 renal
[6] = tested on: SF-268 CNS
[7] = tested on: SF-539 CNS
[8] = tested on: UACC-257 melanoma
[9] = tested on: M14 melanoma
[10] = tested on: SF-295 CNS

Compound	growth [1]	growth [2]	growth [3]	growth [4]	growth [5]	growth [6]	growth [7]	growth [8]	growth [9]	growth [10]
O=[As](O)(O)c1ccccc1[As](=O)(O)O	109%	107%	115%	103%	120%	99.3%	96.3%	101%	116%	–
C[C@]12CCc3nc(Nc4ccccc4F)sc3C1=CC[C@@H]1[C@@H]2CC[C@]2(C)C(=O)CC[C@@H]12	28.4%	21.7%	75.7%	92.5%	–	78.8%	41.4%	90.7%	75.1%	51%
O=C(O)c1ccc([S-])cc1.[Au+].c1ccc(CN2[CH-]N(Cc3ccccc3)C(c3ccccc3)=C2c2ccccc2)cc1	-47.2% (active)	-16.9% (active)	-68.6% (active)	-62.5% (active)	-88.9% (active)	-42.7% (active)	-1.4% (active)	-19.1% (active)	-48.1% (active)	–
Clc1ccc(COC(Cn2ccnc2)c2ccc(Cl)cc2Cl)cc1 (centres undefined)	71.6%	-4.49% (active)	42.9%	57.6%	–	52.1%	87.7%	61.9%	58.9%	17.9%
O=C(Nc1ccc([As]=[As]c2ccc(NC(=O)c3ccccc3)cc2)cc1)c1ccccc1 (centres undefined)	-96% (active)	-16.8% (active)	-80.5% (active)	–	-97.8% (active)	-91.4% (active)	-90.9% (active)	-87% (active)	-89% (active)	-52.7% (active)
COC(=O)[C@@H](C)C[C@H](Cc1ccc(F)cc1)NC(=O)c1csc([C@@H](C[C@H](C(C)C)N(C)C(=O)[C@@H](NC(=O)[C@H]2CCCCN2C)C2CC2)OC(C)=O)n1	13.1%	9.43% (active)	55.2%	13.3%	–	30.9%	-4.81% (active)	–	1.41% (active)	2.38% (active)
CCOC(=O)CCC(NC(=O)C(Cc1ccc(N(CCCl)CCCl)cc1)NC=O)C(=O)OCC (centres undefined)	36.3%	35.6%	-80.2% (active)	–	-75.9% (active)	–	-61.7% (active)	-9.97% (active)	-62.9% (active)	21.5%
O=P1(NCCCl)OCCCN1CCCl (centres undefined)	110%	95.8%	120%	120%	–	109%	98.3%	116%	106%	99.2%
O=C(NCCN1CC1)C(=O)NCCN1CC1	90.2%	87.9%	103%	99.3%	–	77.8%	101%	85.1%	92.9%	51%
O[C@H](CN1CC1)[C@@H](O)CN1CC1	39.5%	65.9%	–	109%	77.2%	45.5%	24.6%	86.3%	48.9%	19.6%
N/C(=N/N=C/c1ccncc1)N[N+](=O)[O-]	108%	90%	96.2%	–	121%	102%	94.3%	102%	104%	99.5%
Cc1ccc(C(=O)NCCCOc2ccc(N)cc2Cl)cc1S(=O)(=O)F	107%	91.9%	87.6%	106%	–	102%	103%	87.1%	97.8%	86.3%
CCOC(=O)c1c(C)n(Cc2ccccc2)c2cc(CN(C)C)c(O)cc12	79.9%	29.3%	103%	–	66.9%	82.9%	57.8%	81.8%	81.3%	43.6%
C=CCCCCCCCCC(=O)[O-].C=CCCCCCCCCC(=O)[O-].[Zn+2]	114%	92%	108%	–	–	106%	97.9%	98.5%	107%	97.7%
ClCCN(CCCl)c1ccc(-n2cnc3c(Cl)ncnc32)cc1	21.9%	-2.07% (active)	–	62.9%	-57.2% (active)	-11.9% (active)	115%	49.7%	33.3%	87%
CC(C)=CCC/C(C)=C/C=N\N=C(/N)N[N+](=O)[O-]	102%	95.9%	93.5%	–	122%	93%	89.2%	107%	102%	101%
O=Cc1cn(Cc2ccc(Cl)cc2)c2ccccc12	95.5%	40.5%	96.5%	96.1%	–	89.6%	87.4%	21.8%	83.8%	46%
COC(=O)C12CC(NC(=O)c3csc([C@@H](C[C@H](C(C)C)N(C)C(=O)[C@@H](NC(=O)[C@H]4CCCCN4C)C(C)C)OC(C)=O)n3)(C1)C2	16.6%	12%	54.4%	11.9%	–	22.9%	-29.9% (active)	–	2.68% (active)	-11.2% (active)
O=NNc1ccccn1	5.33% (active)	77.7%	–	91.2%	83.8%	91.1%	94.3%	94.9%	87.3%	96%
Cc1ccc(S(=O)(=O)F)cc1C(=O)O	104%	109%	86.8%	107%	–	101%	94%	93.3%	110%	95.1%
CN(C)C(=O)Oc1ccccc1-c1ccccc1	111%	89.5%	110%	110%	–	102%	103%	–	103%	97.4%
Nc1ccc2c(c1)oc1ccccc12	103%	89.5%	–	80.2%	92.4%	83.3%	104%	92.6%	101%	102%
O=C1C=C(N2C3C4CCC(C4)C32)C(=O)C=C1c1ccccc1 (centres undefined)	105%	32.9%	55.4%	76.6%	–	89.6%	96.5%	73.1%	111%	–
CCCCN1CCCC[C@@H]1C(=O)N[C@H](C(=O)N(C)[C@H](CCc1nc(C(=O)N[C@@H](Cc2ccccc2)C[C@H](C)C(=O)OC)cs1)C(C)C)[C@@H](C)CC	79.2%	34%	48.5%	59.6%	–	64.4%	84%	–	48.6%	26.3%
Clc1ccc2nnnn2n1	3.28% (active)	-11.3% (active)	66.2%	36.8%	–	25%	47%	41.1%	37.7%	67.7%
COC(=O)[C@@H](C)C[C@H](Cc1cn(C)c2ccccc12)NC(=O)c1csc([C@@H](C[C@H](C(C)C)N(C)C(=O)[C@@H](NC(=O)[C@H]2CCCCN2C)C(C)C)OC(C)=O)n1	12.4%	6.65% (active)	50.4%	5.09% (active)	–	16.6%	-8.57% (active)	–	-10.2% (active)	-0.0499% (active)
CC[C@H](C)[C@H](NC(=O)[C@H]1CCCCN1C)C(=O)N(C)[C@H](CCc1nc(C(=O)N[C@@H](Cc2ccccc2)C[C@H](C)C(=O)OC)cs1)C(C)C	6.52% (active)	9.7% (active)	65.4%	11.8%	–	19.6%	0.775% (active)	–	-15.3% (active)	7.05% (active)
CC1(C)[C@H](O)[C@H](F)C[C@@]2(C)Oc3ccc(C(=O)Nc4ccc5c(c4)NC(=O)C54CCN(CCCCC#N)CC4)cc3C[C@H]12	48.5%	2.93% (active)	13.5%	28.8%	–	43.6%	8.86% (active)	–	-6.54% (active)	-59.6% (active)
O=C1OCC2=C1C(c1ccccc1)c1cc3c(cc1N2)OCO3 (centres undefined)	-36.2% (active)	14.5%	58%	-1.65% (active)	–	10.4%	4.21% (active)	35.2%	10%	6.68% (active)
C=C1[C@@H](C)[C@H]2[C@H](Cc3ccccc3)NC(=O)[C@]23[C@@H](O)/C=C/[C@@](C)(O)C(=O)[C@@H](C)C/C=C/[C@H]3[C@@H]1O	82.9%	52%	62.5%	32.9%	–	24.5%	21.9%	–	68.8%	39.2%
